Where “and” joins values, the source holds several entries; their conditions need not be identical. Equal values may be shown once. Read-outs that look alike come from different tables or passages of the source.

For assay [1], the system named is T1, YES.
T1 construct: gene YES1
To be noted: n = 1.

Assay [2] has as its system T2, YSK1.
T2 construct: gene STK25
The settings on record: n = 1.

The subject of assay [3] is T3, YSK4.
T3 construct: gene MAP3K19
The settings on record: n = 1.

In assay [4] the test system is ZAK. To be noted: n = 1.
The subject of assay [5] is ZAP70. To be noted: n = 1.
Assay [6] deals with T4, p38-alpha.
T4 construct: gene MAPK14
The settings on record: concentration: 1 μM, replicates: in singlicate; n = 1.

Assay [7] deals with T5, p38-beta.
T5 construct: gene MAPK11
To be noted: concentration: 1 μM, replicates: in singlicate; n = 1.

The test system of assay [8] is p38-delta. The settings on record: n = 1.
The subject of assay [9] is T6, p38-gamma.
T6 construct: gene MAPK12
The settings on record: n = 1.

Setting [10] is: concentration: 1 μM, replicates: in singlicate.
Setting [11] is: concentration: 1 μM,replicates: in singlicate, 1 µM.
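Also: KINOMEscan kinase panel screen.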

On to `Cc1c(Cn2ccn3c(=O)cc(N4CCOCC4)nc23)cccc1C(F)(F)F` [GSK2289044], for which the “%Inh” value in assay [1] (setting [10]) amounted to 3%; in [2] (setting [10]), 0%; in assay [3] (setting [10]) it was 43%; in assay [4] (setting [10]), 8%; in assay [5] (setting [10]), 0%; in assay [6] it was 0%. The “%Inh” value in assay [7] was found to be 0%; in assay [8] (setting [10]) it was 12%; in assay [9] (setting [10]), 12%.

Regarding `Nc1nc(-c2nccs2)c(-c2ccnc3ccccc23)s1` [GW693542], the “%Inh” value in [1] (setting [10]) was determined as 17%; in [2] (setting [10]), 10%; in assay [3] (setting [10]) it was 28%; in [4] (setting [10]), 39%; in assay [5] (setting [10]), 0%; in [6], 0%. Also, the “%Inh” value in assay [7] was determined as 0%; in assay [8] (setting [10]), 22%; in assay [9] (setting [10]) it was 30%.

Turning to `Cn1ccc2ncnc(Oc3ccc(NC(=O)Nc4ccccc4)cc3)c21`, the “%Inh” value worked out at 0% in assay [1] (setting [10]); 0% in [2] (setting [10]); 93.1% in [3] (setting [10]); 0% in assay [4] (setting [10]); 0% in assay [5] (setting [10]); 0% in assay [6]. Besides, the figures for the “%Inh” value in assay [7], in assay [8] (setting [10]) and in [9] (setting [10]) were 0%, 6% and 0%, respectively.

For `CN(C)CCN(C)C(=O)c1cc(-c2ccncc2)c(-c2ccc(Cl)c(O)c2)o1.Cl.Cl` [SB-710397], the “%Inh” value in assay [1] (setting [10]) came to 0%; in assay [2] (setting [10]) it was 0%; in [3] (setting [10]), 57%; in assay [4] (setting [10]), 41%; in [5] (setting [10]), 35%; in assay [6], 82%. The entries for the “%Inh” value in [7], in assay [8] (setting [10]) and in assay [9] (setting [10]) were 0%, 51% and 29%, respectively.

In the case of `O=c1cc(N2CCOCC2)nc2n(Cc3cccc(Cl)c3Cl)ccn12` [GSK2286295], the “%Inh” value was 14% in [1] (setting [10]); 8% in assay [2] (setting [10]); 23% in assay [3] (setting [10]); 6% in [4] (setting [10]); 0% in assay [5] (setting [10]); 0% in assay [6]. The “%Inh” value came to 0% in assay [7], 40% in [8] (setting [10]) and 27% in [9] (setting [10]).

For the compound `Cc1cccc(-c2nc(Nc3ccncc3)c3ccccc3n2)n1` [GW855857], the “%Inh” value in [1] (setting [10]) is 0%; in [2] (setting [10]) it was 0%; in assay [3] (setting [10]), 0%; in assay [4] (setting [10]), 4%; in assay [5] (setting [10]), 0%; in assay [6], 16%. In addition, the “%Inh” value was 1% in [7], 0% in assay [8] (setting [10]) and 24% in [9] (setting [10]).

As for `CC1=C(C(=O)Nc2cc3cn[nH]c3cc2F)C(c2ccc(C(F)(F)F)cc2)CC(=O)N1` (stereo not drawn) [GSK429286], the “%Inh” value in assay [1] (setting [10]) amounted to 17%; in assay [2] (setting [10]), 0%; in assay [3] (setting [10]) it was 9%; in assay [4] (setting [10]), 9%; in [5] (setting [10]) it was 0%; in assay [6], 0%. For the same compound, the “%Inh” value in assay [7] is recorded as 0%; in assay [8] (setting [10]) it was 21%; in assay [9] (setting [10]), 0%.

With `COc1cccc(NC(=O)NC2CCN(c3ccnc(Nc4ccc(F)cc4)n3)C2)c1` (stereo not drawn) [GSK1379721], the “%Inh” value worked out at 0% in assay [1] (setting [10]); 10% in [2] (setting [10]); 3% in [3] (setting [10]); 42% in assay [4] (setting [10]); 0% in assay [5] (setting [10]); 4% in assay [6]. In addition, the figures for the “%Inh” value in [7], in [8] (setting [10]) and in assay [9] (setting [10]) were 0%, 35% and 2%, respectively.

Take `Cc1cccc(-c2nc(Nc3cccc(C(N)=O)c3)c3ccccc3n2)n1` [GW876019]: the “%Inh” value in assay [1] (setting [10]) was 19%; in assay [2] (setting [10]), 12%; in assay [3] (setting [10]), 0%; in [4] (setting [10]), 0%; in assay [5] (setting [10]), 0%; in assay [6], 0%. The “%Inh” value stood at 34% in [7], 16% in assay [8] (setting [10]) and 58% in assay [9] (setting [10]).

Consider `CS(=O)(=O)c1ccc(-c2nc3n(c2-c2ccncc2)CCC3)cc1` [SKF-105942], for which the “%Inh” value in [1] (setting [10]) is recorded as 33%; in assay [2] (setting [10]), 5%; in [3] (setting [10]), 1%; in assay [4] (setting [10]), 0%; in assay [5] (setting [10]), 0%; in assay [6] it was 0%. For the same compound, the “%Inh” value is listed as 0% in [7], 31% in [8] (setting [10]) and 14% in [9] (setting [10]).

On to `CSc1nn2c(=O)cc(N3CCOCC3)nc2n1Cc1cccc(C(F)(F)F)c1C` [GSK2363608], for which the “%Inh” value in assay [1] (setting [11]) was 19% and 22%; in assay [2] (setting [11]), 1% and 0%; in [3] (setting [11]), 40% and 30%; in assay [4] (setting [11]), 10% and 0%; in assay [5] (setting [11]) it was 32% and 0%; in assay [6], 0%. Also, the “%Inh” value in assay [7] was 0%; in [8] (setting [11]), 55% and 34%; in assay [9] (setting [11]) it was 7% and 0%.

As to `Cc1ccc(C(=O)Nc2ccc(Nc3ccnc4cc(-c5ccccn5)ccc34)cc2O)cc1.Cl` [GW440146], the “%Inh” value is 42% in assay [1] (setting [10]); 0% in assay [2] (setting [10]); 14% in [3] (setting [10]); 48% in assay [4] (setting [10]); 9% in [5] (setting [10]); 0% in [6]. In addition, the results for the “%Inh” value in assay [7], in assay [8] (setting [10]) and in assay [9] (setting [10]) were 0%, 42% and 11%, respectively.

Take `NC(=O)c1nnc2ccccc2c1N`: the “%Inh” value in assay [1] (setting [10]) worked out at 0%; in assay [2] (setting [10]), 2%; in [3] (setting [10]), 88%; in assay [4] (setting [10]) it was 0%; in assay [5] (setting [10]) it was 0%; in assay [6] it was 71%. The “%Inh” value in assay [7] is listed as 0%; in assay [8] (setting [10]), 0%; in [9] (setting [10]) it was 43%.

In the case of `Fc1cc(Cl)ccc1Nc1ccnc2cc(-c3ccc(CN4CCCCC4)o3)ccc12` [GW560116], the “%Inh” value in assay [1] (setting [10]) stood at 1%; in [2] (setting [10]), 17%; in assay [3] (setting [10]), 5%; in assay [4] (setting [10]), 0%; in assay [5] (setting [10]) it was 0%; in [6] it was 36%. The “%Inh” value in assay [7] was determined as 0%; in [8] (setting [10]), 40%; in assay [9] (setting [10]), 9%.

`COC(=O)c1c(-c2ccccc2)c2cc(C(=O)O)ccc2c(=O)n1Cc1ccccc1`: the “%Inh” value in [1] (setting [10]) is listed as 0%; in assay [2] (setting [10]), 0%; in assay [3] (setting [10]), 0%; in assay [4] (setting [10]) it was 0%; in assay [5] (setting [10]), 31%; in [6], 24%. The “%Inh” value in assay [7] is recorded as 19%; in assay [8] (setting [10]), 21%; in assay [9] (setting [10]), 0%.

For `Cc1ccc(-c2cc(-c3c[nH]nc3-c3ccccn3)ccn2)cc1` [GW684088], the “%Inh” value in assay [1] (setting [10]) is listed as 17%; in assay [2] (setting [10]), 10%; in assay [3] (setting [10]), 2%; in assay [4] (setting [10]) it was 0%; in assay [5] (setting [10]) it was 10%; in assay [6] it was 56%. Further, the entries for the “%Inh” value in assay [7], in [8] (setting [10]) and in [9] (setting [10]) were 0%, 25% and 11%, respectively.

Consider `Cl.c1ccc(-c2n[nH]cc2-c2ccnc(-c3ccc(CN4CCOCC4)cc3)c2)nc1` [GW776245], for which the “%Inh” value worked out at 0% in [1] (setting [10]); 0% in assay [2] (setting [10]); 0% in [3] (setting [10]); 13% in assay [4] (setting [10]); 0% in assay [5] (setting [10]); 17% in assay [6]. The “%Inh” value is 23% in assay [7], 7% in [8] (setting [10]) and 55% in assay [9] (setting [10]).

With `CC(C)(C)c1ccc(C(=O)Nc2cn3cc(-c4cccnc4)ccc3n2)cc1`, the “%Inh” value in assay [1] (setting [10]) is 10%; in assay [2] (setting [10]), 1%; in assay [3] (setting [10]), 66%; in [4] (setting [10]) it was 19%; in [5] (setting [10]), 0%; in assay [6], 1%. Moreover, the “%Inh” value in assay [7] amounted to 30%; in assay [8] (setting [10]), 46%; in [9] (setting [10]) it was 21%.

The values above are taken from PMC5540273 (PLoS ONE, 2017).
